# The full list was thinned out, with hits kept by preference.
# miR122 inh = raises miR-122 sensor activity in Huh7 cells | activation, % at 12.5 µM | AID 623901 | hit rate 0.14% among 340,000 | Huh7 psiCHECK-miR122 Renilla luciferase sensor, 48 h;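 active means mean activation of 30% or more, with every replicate also reaching 30%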;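 further: 0% = median of neutral control wells and 100% = median of positive control wells; higher luciferase signal means stronger suppression of miR-122 activity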
# Numbers without * were called inactive.
SMILES,miR122 inh
C/C=C/c1cnc2c(c1)C(=O)N([C@@H](C)CO)C[C@@H](C)[C@@H](CN(C)C(=O)c1cccnc1)O2,1
CO[C@H]1CN(C)C(=O)c2cc(NC(C)=O)ccc2OC[C@@H](C)N(C(=O)c2ccccc2)C[C@@H]1C,1
C[C@H](CO)N1C[C@H](C)[C@H](CN(C)C(=O)C2CCC2)Oc2ncc(C#CC3CCCC3)cc2C1=O,-19
C[C@H]1CN([C@@H](C)CO)C(=O)c2cc(C#CC3(O)CCCC3)cnc2O[C@H]1CN(C)Cc1cncnc1,-4
N#CC1=C(N)Oc2c(ccc3cccnc23)C1c1ccccc1 (stereo not drawn),64*
CO[C@@H]1CN(C)C(=O)c2ccc(NC(=O)Nc3ccc(Cl)cc3)cc2OC[C@H](C)N(C)C[C@H]1C,-4
COc1ccccc1S(=O)(=O)N(C)C[C@@H]1Oc2ncc(-c3ccc(C)cc3)cc2C(=O)N([C@H](C)CO)C[C@H]1C,8
C[C@H](O)C#Cc1cnc2c(c1)C(=O)N([C@H](C)CO)C[C@@H](C)[C@@H](CN(C)Cc1cncnc1)O2,6
COCC(=O)Nc1ccc2c(c1)C(=O)N(C)C[C@H](OC)[C@H](C)CN(C(=O)COC)[C@H](C)CO2,-2
COc1cccc(-c2cnc3c(c2)C(=O)N([C@H](C)CO)C[C@@H](C)[C@@H](CN(C)CC2CCOCC2)O3)c1,10
C[C@@H]1CN([C@H](C)CO)C(=O)c2cc(C#CC3(O)CCCC3)cnc2O[C@H]1CN(C)S(=O)(=O)c1ccc(F)cc1,-1
COCC#Cc1cnc2c(c1)C(=O)N([C@H](C)CO)C[C@@H](C)[C@@H](CN(C)C(=O)Cc1ccccc1)O2,1
C[C@@H]1CN([C@@H](C)CO)S(=O)(=O)c2ccc(C#Cc3ccncc3)cc2O[C@@H]1CN(C)C(=O)Nc1ccc2c(c1)OCO2,43*
Cc1ccc(S(=O)(=O)Nc2ccc(C(=O)NCc3ccccn3)cc2)cc1,-199
CC(C)CC#Cc1ccc2c(c1)O[C@H](CN(C)C(=O)c1cnccn1)[C@H](C)CN([C@H](C)CO)S2(=O)=O,39*
C/C=C/c1ccc2c(c1)O[C@@H](CN(C)C(=O)CC1CC1)[C@H](C)CN([C@@H](C)CO)S2(=O)=O,5
Clc1ccc2c(N/N=C/c3ccccc3Br)ccnc2c1,59*
C[C@H]1CN([C@@H](C)CO)S(=O)(=O)c2ccc(C#CC3CC3)cc2O[C@H]1CN(C)Cc1ccccn1,1
C/C=C/c1ccc2c(c1)O[C@@H](CN(C)S(C)(=O)=O)[C@H](C)CN([C@@H](C)CO)S2(=O)=O,-9
CCCNC(=O)N(C)C[C@@H]1Oc2cc(C#Cc3cccc(F)c3)ccc2S(=O)(=O)N([C@H](C)CO)C[C@@H]1C,-5
C[C@@H]1CN([C@H](C)CO)S(=O)(=O)c2ccc(C#Cc3ccccn3)cc2O[C@@H]1CN(C)Cc1cccc(F)c1,-32
CCCNC(=O)N(C)C[C@@H]1Oc2ncc(C#C[C@@H](C)O)cc2C(=O)N([C@@H](C)CO)C[C@@H]1C,9
C[C@@H]1CN([C@@H](C)CO)C(=O)c2cc(Br)cnc2O[C@@H]1CN(C)C(=O)CN1CCOCC1,5
C[C@@H]1CN([C@@H](C)CO)S(=O)(=O)c2ccc(-c3ccncc3)cc2O[C@H]1CN(C)C(=O)Nc1ccc(F)cc1,7
C[C@@H]1CN([C@@H](C)CO)S(=O)(=O)c2ccc(C#Cc3cccnc3)cc2O[C@@H]1CN(C)CC1CCOCC1,-24
SMILES,miR122 inh
C[C@@H]1CN([C@H](C)CO)S(=O)(=O)c2ccc(Br)cc2O[C@@H]1CN(C)C(=O)CC1CC1,-18
Cc1ccc(S(=O)(=O)N(C)C[C@H]2Oc3cc(-c4cccc(F)c4)ccc3S(=O)(=O)N([C@H](C)CO)C[C@@H]2C)cc1,3
CC(C)C#Cc1ccc2c(c1)O[C@@H](CN(C)Cc1ccccn1)[C@H](C)CN([C@@H](C)CO)S2(=O)=O,1
C[C@@H]1CN([C@H](C)CO)C(=O)c2cc(-c3ccccc3F)cnc2O[C@H]1CN(C)Cc1ccccc1F,-36
COc1ccc(C(=O)Nc2ccc3c(c2)OC[C@@H](C)N(C)C[C@@H](C)[C@@H](OC)CN(C)C3=O)cc1,-1
C[C@@H]1CN([C@H](C)CO)C(=O)c2cc(/C=C/c3ccccc3)cnc2O[C@@H]1CN(C)C(=O)C1CCOCC1,-1
Cc1ccc(-c2cnc3c(c2)C(=O)N([C@H](C)CO)C[C@H](C)[C@@H](CN(C)C(=O)c2ccncc2)O3)cc1,-8
C[C@H]1CN([C@@H](C)CO)S(=O)(=O)c2ccc(C3=CCCCC3)cc2O[C@@H]1CN(C)S(C)(=O)=O,-10
CCC(=O)Nc1ccc2c(c1)C(=O)N(C)C[C@H](OC)[C@@H](C)CN(Cc1ccccc1OC)[C@@H](C)CO2,-4
CC(C)CC#Cc1ccc2c(c1)O[C@H](CN(C)C(=O)c1cnccn1)[C@H](C)CN([C@@H](C)CO)S2(=O)=O,36*
CO[C@@H]1CN(C)C(=O)c2cc(NC(=O)Cc3ccccc3)ccc2OC[C@@H](C)N(C)C[C@H]1C,-6
O=CN1CCN(C(=O)c2ccccc2F)CC1,34*
COc1cccc(NC(=O)N(C)C[C@@H]2Oc3ncc(C#Cc4cccnc4)cc3C(=O)N([C@@H](C)CO)C[C@@H]2C)c1,8
C[C@H]1CN([C@@H](C)CO)C(=O)c2cc(C#CC3CC3)cnc2O[C@@H]1CN(C)C,4
COCC(=O)Nc1ccc2c(c1)C(=O)N(C)C[C@H](OC)[C@@H](C)CN(C(=O)COC)[C@@H](C)CO2,1
C[C@@H]1CN([C@@H](C)CO)C(=O)c2cc(Br)cnc2O[C@@H]1CN(C)C(=O)c1cccnc1,-5
C[C@@H]1CN([C@@H](C)CO)C(=O)c2cc(-c3cccc(C#N)c3)cnc2O[C@@H]1CN(C)Cc1ccccc1,3
CCC(=O)N(C)C[C@@H]1Oc2ncc(C#C[C@H](C)O)cc2C(=O)N([C@H](C)CO)C[C@H]1C,-3
CCC(=O)N(C)C[C@H]1Oc2ncc(-c3cccc(OC)c3)cc2C(=O)N([C@@H](C)CO)C[C@@H]1C,2
C[C@@H]1CN([C@@H](C)CO)C(=O)c2cccc(NC(=O)c3ccncc3)c2O[C@@H]1CN(C)C,-112
CO[C@H]1CN(C)C(=O)c2ccc(NS(=O)(=O)c3ccc(C)cc3)cc2OC[C@H](C)N(C)C[C@H]1C,5
C[C@@H]1CN([C@H](C)CO)C(=O)c2cc(C#CC(C)(C)O)cnc2O[C@H]1CN(C)C(=O)C1CC1,-6
NCC12CC3CC(C1)CC(c1ccc(Br)cc1)(C3)C2,34*
C[C@H]1CN([C@@H](C)CO)C(=O)c2cc(Br)cnc2O[C@@H]1CN(C)Cc1cccc(F)c1,0
CCC(=O)Nc1ccc2c(c1)OC[C@@H](C)NC[C@H](C)[C@H](OC)CN(C)C2=O,-1
SMILES,miR122 inh
C[C@@H]1CN([C@@H](C)CO)S(=O)(=O)c2ccc(-c3ccccc3)cc2O[C@@H]1CN(C)C(=O)c1ccc2c(c1)OCO2,44*
CCCC#Cc1ccc2c(c1)O[C@H](CN(C)S(C)(=O)=O)[C@H](C)CN([C@H](C)CO)S2(=O)=O,-16
Cc1nn(C)cc1NC(=O)C[C@H]1CC[C@@H]2[C@H](COc3ccc(NC(=O)Nc4cccc(Cl)c4)cc3C(=O)N2C)O1,69*
CCOC(=O)/C(=C\C=C1/Sc2ccccc2N1CC)C(C)=O,52*
CCCNC(=O)N(C)C[C@H]1Oc2ncc(C#CCC3CCCC3)cc2C(=O)N([C@@H](C)CO)C[C@H]1C,5
CCCNC(=O)N1C[C@H]2[C@@H](c3ccccc31)[C@@H](CO)N2Cc1ccc(F)cc1,-92
CCN(CC)S(=O)(=O)c1cc(C(=O)N(C)CC(=O)Nc2ccc(Cl)cc2)ccc1Cl,-168
COc1ccc(NC(=O)N(C)C[C@@H]2Oc3ncc(C#Cc4ccc(OC)c(OC)c4)cc3C(=O)N([C@H](C)CO)C[C@@H]2C)cc1,16
